TDP1 cell noCPT: qHTS for Inhibitors of human tyrosyl-DNA phosphodiesterase 1 (TDP1): qHTS in cells in absence of CPT. 15% of 420,000 active. DT40 Tdp1-/- hTDP1 cells, no CPT, ATP luminescence, 48 h. AID 686978, 2013. Potency, µM (titrated, usually from 46.2 µM), actives largely listed as inhibitors; also: nearly all actives have a fitted effect of over 55% in size
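Luminescent ATP content (CellTiter-Glo) served as the growth readout. Knockout chicken DT40 cells expressing human TDP1 were exposed to compounds without camptothecin for a minimum 48 hr at 37 °C.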
MCF10A rereplic: inducers of DNA re-replication in MCF 10A breast cells. MCF 10A DNA re-replication, Hoechst nuclear intensity, 48 h. Potency, µM (doses to about 46.1 µM), most hits filed as activators. 2.9% of 350,000 active. AID 624296; also: nearly all actives have a fitted effect of over 50% in size
DT40 TDP1 CPT: growth inhibition of DT40 Tdp1-/-;hTDP1 cells with camptothecin (screen for TDP1 inhibitors); chicken DT40 Tdp1-/-;hTDP1 cells + 20 nM CPT, ATP luminescence, 48 h; Potency, µM (doses to about 46.2 µM), usual class: inhibitors; 12% of 420,000 active; AID 686979; also: nearly all actives have a fitted effect of over 55% in size
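Cell growth measured by CellTiter-Glo luminescence after a minimum 48 h, 37 C compound exposure with 20 nM CPT in Tdp1-knockout DT40 cells stably expressing hTDP1, seeded 400/well; qHTS titration format.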
SW480 rereplic: DNA re-replication induction in SW480 cells | SW480 DNA re-replication, Hoechst DNA content imaging, 48 h | Potency, µM (titrated, usually from 46.1 µM), usual class: activators | 1.8% of 340,000 active | AID 624297; also: nearly all actives have a fitted effect of over 55% in size
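Quantitative HTS format with DMSO vehicle controls; 48 hr drug incubation at 37 C, then 40 min Hoechst staining and scanning imager measurement at 405 nm excitation.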
IL1B secr inh: inhibitors of inflammasome signaling (IL-1 beta secretion); THP-1 LPS/ATP IL-1B secretion, AlphaLISA, 16 h; stronger effect = lower value; activity change, % at 57.5 µM; 4.7% of 360,000 active; AID 743279; in the data active = activity change below about -50%; inconclusive = mostly about -30% to -49%
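THP-1 cells pretreated 1 hr with compounds (up to 57.5 uM final), then stimulated with LPS (250 ng/mL final) plus ATP (1.25 mM final); secreted IL-1B measured by AlphaLISA after 16 hr, decreased signal indicating inhibition.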
Chronic BCR inh: chronic active BCR signaling inhibition. 0.05% of 340,000 active. Potency, µM (highest dose often 46.1 µM), most hits filed as inhibitors. AID 493014. ABC-DLBCL IkBa-CBG/CBR reporter, luminescence ratio, 4 h; active = well fitted inhibition curve with a large enough effect in the signal ratio, with a control signal flat, not every such curve was filed as active; inconclusive = small, poorly fitted or top-dose-only effect, or effect the other way, or a change in a side signal; the % refers to the signal ratio
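TMD8 human ABC-DLBCL cells with doxycycline-inducible IκBα–green luciferase fusion and unfused red luciferase, in 0.5% FBS medium; compounds up to 46 uM, 4 h at 37C. Green/red luminescence ratio, filter-overlap corrected, fitted to concentration-response curves.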
Numbers stand for hits; i = inactive; ? = inconclusive; nt = no result given; [ ] = remark or other dose. The list is not random: actives were taken first. Their share in the collection is about 19%. Unless noted, calls follow the shape of the dose curve; as a rule, active = well fitted curve in the direction sought with a large enough effect; inconclusive = small, poorly fitted or top-dose-only effect, or another doubt; inactive = no such curve, though single readings can be large; an effect the other way counts as inactive or inconclusive.

SMILES	TDP1 cell noCPT	MCF10A rereplic	DT40 TDP1 CPT	SW480 rereplic	IL1B secr inh	Chronic BCR inh
CC1(C2CC2)NC(=O)N(CC(=O)NCc2ccc(Cl)cc2Cl)C1=O (centres undefined)	i	i	i	i	i	i
CCC(C(=O)c1ccccc1)P(=O)(NN)c1ccccc1 (centres undefined)	i	i	i	i	i	i
Cc1cnc(-n2ncc(C(=O)NCCc3cccnc3)c2C)nc1-c1cccs1	21µM	nt	i[9.04 µM]	nt	nt	nt
CC(C)C1Cc2c(sc3c2c(=O)n(-c2ccccc2)c2n[nH]c(=S)n32)CO1 (centres undefined)	?	i	?	i	i	i
COc1cccc(CNC(=O)Cn2cc3c(n2)CCCCC3)c1	i	i	?	i	i	?
CCn1c(/C=C/Nc2ccccc2)[n+](CC)c2cc(Cl)c(Cl)cc21	3.26µM	?	2.59µM	?	i	i
O=S(=O)(Nc1ccncc1)c1ccc(Cl)cc1	i	i	i	i	i	i
Cc1nc2ccc(Cc3ccc4nc(C)[nH]c4c3)cc2[nH]1	?	i	25.9µM	i	i	?
CC(=O)Nc1ccc(Nc2c(CCC(C)C)c(C)c(C#N)c3nc4ccccc4n23)cc1	i	nt	i	nt	nt	nt
N/C(=N\NS(=O)(=O)c1ccccc1C(F)(F)F)c1ccccn1	i	i	i	?	i	i
O=C1C(N2CCOCC2)=C(n2nnc3ccccc32)C(=O)c2ccccc21	3.3µM	?	2.3µM	?	-78	?
CCOc1ccc(C(=O)Nc2ccc(C(=O)OCc3cc(=O)n4c(C)csc4n3)cc2)cc1	16µM	nt	?	nt	nt	nt
O=C(CC1CCCC1)Nc1cc(S(=O)(=O)N2CCOCC2)ccc1O	?	i	8.2µM	i	i	i
Cc1ccc(NC(=O)NC2CCCCC2)c(C)c1	1.2µM	i	1µM	i	i	i
CCCCc1ccc(NC(=O)CSc2nc(=O)n(CCN(C)C)c3c2CCC3)cc1	?	?	?	?	-72	i
CCC(Sc1nncn1C)C(=O)Nc1nnc(-c2ccccc2Cl)s1 (centres undefined)	i	i	i	i	i	?
Cc1ccccc1NC(=O)CCCN1C(=O)C2CC=CCC2C1=O (centres undefined)	i	i	i	i	i	i
Cc1cccc(-c2nc(CN3CCCC(C(=O)NCc4ccc(Cl)cc4)C3)c(C)o2)c1 (centres undefined)	7.31µM	nt	i	nt	nt	nt
Cc1c(C)c2ccc(OCC(=O)Nc3ccccc3C(N)=O)cc2oc1=O	i	i	i	i	i	i
Cn1cccc1-c1cc(C(=O)N/N=C/C=C/c2ccccc2)[nH]n1	?	i	?	i	-91	i
N#CCCC1CCCC=C1N(Cc1ccccc1)C(=O)C(Cl)Cl (centres undefined)	i	10µM	i	i	nt	i
CCOC(=O)C1(CCCc2ccccc2)CCN(C(=O)c2cc(C)nn2CC)CC1	9.2µM	?	18µM	i	i	i
O=C(c1cccc2ccccc12)C1CCCN(C(=O)CCCn2cncn2)C1 (centres undefined)	16µM	i	i	i	i	i
O=P(OC1CCCCC1)(OC1CCCCC1)C(Nc1ccccc1)c1cccnc1 (centres undefined)	15µM	?	?	i	-72	i
CC(=O)Cc1nsc(NC(=O)c2ccc(-c3ccc(Cl)cc3Cl)o2)n1	?	?	i	?	i	?
SMILES	TDP1 cell noCPT	MCF10A rereplic	DT40 TDP1 CPT	SW480 rereplic	IL1B secr inh	Chronic BCR inh
O=C(Nc1ccncc1)c1ccc(Cl)cc1	i	i	?	i	i	i
O=C(CCS(=O)(=O)c1ccccc1)Nc1nc(-c2cccs2)cs1	21µM	?	?	?	-74	i
N[C@@H](Cc1cc(I)c(Oc2ccc(O)cc2)c(I)c1)C(=O)O	?	nt	i	nt	nt	nt
COc1ccc(/C=C2\CCCC3C2=NC(=S)NC3c2ccc(OC)cc2)cc1 (centres undefined)	?	7.31µM	i	18.4µM	i	i
Cc1ccc(OCc2ccc(C(=O)NN)o2)cc1C	i	i	i	i	i	?
Cc1c(NC(=O)CN2C(=O)C(=O)c3ccccc32)c(=O)n(-c2ccccc2)n1C	i	i	i	i	i	i
C[C@@H]1CN([C@H](C)CO)C(=O)c2cc(C#CC3CCCCC3)cnc2O[C@H]1CN(C)Cc1cccnc1	?	nt	?	nt	i	nt
Cc1ccc(OCC(O)CN2CCN(c3ccc(C)cc3)CC2)cc1 (centres undefined)	?	0.82µM	?	i	i	i
CCOc1ccc(Nc2ncnc3c2nc2n3CCCCC2)cc1	20.6µM	nt	?	nt	nt	nt
O=C(NC1CCCC1)c1cc2nc(-c3ccccc3)cc(-c3ccccc3)n2n1	?	?	?	i	i	i
CCOC(=O)c1c(Nc2cccc(C)c2)nnc(-c2ccccc2)c1-c1ccccc1	16.4µM	nt	?	nt	nt	nt
COCCNC(=O)[C@H](C)[C@H]1C[C@]1(C)[C@H](NC(=O)OCc1ccccc1)c1ccccc1	?	i	?	i	i	i
CCOc1ccccc1NC(=O)Cn1c(=O)oc2cc(Cl)ccc21	4.6µM	i	i	i	i	i
O=C(c1cccc2ccccc12)N1CCN=C1SCc1ccc([N+](=O)[O-])cc1	?	i	i	i	-65	?
CN(CC(=O)Nc1ccc(Cl)c(Cl)c1)Cc1nnc(-c2ccc(F)cc2)o1	?	i	?	i	-58	i
Cc1ccc2c(c1)[nH]c1c(N3CCN(Cc4ccccc4)CC3)ncnc12	4.61µM	?	5.8µM	?	-98.0	i
Cc1ccc(N(C)C(=O)c2sc3nc4n(c(=O)c3c2C)CCCC4)cc1C	18.4µM	nt	23.1µM	nt	nt	nt
CCCCN(C=O)c1c(CC)nc2c(OCc3ccccc3C)cccn12	?	nt	14.6µM	nt	i	nt
CCOC(=O)C1CCN(CC(=O)c2ccc(O)c(C)c2O)CC1	?	i	?	i	i	i
O=[N+]([O-])C(/C=C(\Cl)[N+](=O)[O-])=C1N(Cc2ccc(Cl)nc2)CCN1Cc1ccc(Cl)nc1	?	i	?	i	i	i
COc1ccc(C(C(=O)NCc2ccccc2)N(C(=O)c2snc(C(N)=O)c2N)C2CCCC2)cc1 (centres undefined)	i	i	i	i	i	i
CC1(C)CC(NC(=O)c2cc(S(=O)(=O)N3CCOCC3)ccc2Cl)CC(C)(C)N1	i	i	i	i	i	i

From PubChem BioAssay
